The nature of experiment [1]: optical density shifts of acrAB sulA E. coli – strain DRC41, OD650, 48 h, E. coli filamentation inducer project, primary screen (AID 1152).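 Further: E. coli MC1000 strain DRC41 lacking acrAB efflux pump and sulA.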 As to conditions: higher = more signal, called active from +8 up or from −8 down.
The nature of experiment [2]: probe aLefty1 binding on compound microarray – biochemical, small-molecule microarray, 635/667 nm fluorescence, primary screen (AID 1153).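 Further: score merges spot fluorescence with signal-to-noise ratio from the scanned slide images.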 The settings on record: higher = more signal.
The nature of experiment [3]: plasmodial surface anion channel blockers, osmotic lysis – cell-based, P. falciparum Indochina, OD700, 1 h, primary screen (AID 1154). The settings on record: P. falciparum Indochina infected RBC osmotic lysis, higher = more signal, called active from +8 up or from −8 down.
Experiment [4] can be described thus: plasmodial surface anion channel blockers, osmotic lysis – cell-based, P. falciparum Indochina, OD700, 2 h, primary screen (AID 1155).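 Further: lysis reports solute entry through the parasite surface anion channel PSAC.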 As to conditions: P. falciparum Indochina infected erythrocytes, higher = more signal, called active from +8 up or from −8 down.
Experiment [5] can be described thus: changes in parasitized red cell lysis, either direction – P. falciparum Indochina, OD700, 3 h, PSAC antagonist project, primary screen (AID 1156). The settings on record: P. falciparum-infected erythrocytes, osmotic lysis, higher = more signal, called active from +8 up or from −8 down.
Experiment [6] is described as follows: plasmodial surface anion channel blockers, osmotic lysis – cell-based, P. falciparum Indochina, OD700, 18 h, primary screen (AID 1157). As to conditions: P. falciparum Indochina infected erythrocytes, osmotic lysis OD700, 18 h; higher = more signal, called active from +8 up or from −8 down.
Experiment [7] is described as follows: S6 kinase pathway phospho-S6 level changes – cell-based, A549, cytoblot, luminescence, serum-stimulated, primary screen (AID 1158).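 Further: serum-stimulated A549 lung adenocarcinoma cells; signal is phosphorylated S6 detected by cytoblot immunostaining with HRP secondary.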 As to conditions: 5 h, higher = more signal.
The target of experiment [8] is NADPH oxidase 2 (Homo sapiens) (UniProt P04839). The experiment can be described thus: compounds shifting NOX2 Amplex Red fluorescence – cell-based, HEK293-NOX2, PMA-stimulated, NOX inhibitor project, primary screen (AID 1159). Further: test concentration not given here. As to conditions: 45 min, higher = more signal, called active from +8 up or from −8 down.
For experiment [9], the target named is NADPH oxidase 4 (Homo sapiens) (UniProt Q9NPH5). Put plainly: compounds shifting NOX4 Amplex Red fluorescence – cell-based, HEK293-NOX4, tetracycline-induced, NOX inhibitor project, primary screen (AID 1160). As to conditions: HEK293-NOX4, Amplex Red H2O2 fluorescence, 45 min; higher = more signal, called active from +8 up or from −8 down.
For experiment [10], the target named is NADPH oxidase 5 (Homo sapiens) (UniProt Q96PH1). Put plainly: compounds shifting NOX5 Amplex Red fluorescence – cell-based, HEK293-NOX5, NOX inhibitor project, primary screen (AID 1161). The settings on record: HEK293-NOX5, ionomycin, 45 min, higher = more signal.
A short description of experiment [11]: compound effects on lung adenocarcinoma cell viability – A549, calcein-AM fluorescence, 48 h, basal, profiling panel (AID 1162). Further: test concentration not given here. The settings on record: higher = more signal.
The nature of experiment [12]: compound effects on differentiated 3T3-L1 adipocyte viability – cell-based, 3T3-L1 adipocytes, calcein-AM fluorescence, 48 h, basal, profiling panel (AID 1163). Further: test concentration not given here. The settings on record: 3T3-L1 adipocytes viability, higher = more signal.
The nature of experiment [13]: compound effects on hepatocellular carcinoma cell viability – HepG2, calcein-AM fluorescence, 48 h, basal, profiling panel (AID 1164). Further: test concentration not given here. As to conditions: higher = more signal.
The nature of experiment [14]: compound effects on multiple myeloma cell viability – MM1S, calcein-AM fluorescence, 48 h, basal, profiling panel (AID 1165). Further: test concentration not given here. As to conditions: higher = more signal.
The nature of experiment [15]: calcein-AM signal in unstimulated myeloma cells – cell-based, calcein-AM fluorescence, 48 h, PK04 Diversity Set, profiling panel (AID 1166).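 Further: cells grown under basal conditions without added stimulus; test concentration not given here.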 As to conditions: RPMI8226 myeloma viability, higher = more signal.
A short description of experiment [16]: JC-1 mitochondrial signal, unstimulated HepG2 cells – cell-based, JC-1 fluorescence, 24 h, 100 nL compound, profiling panel (AID 1167). Further: test concentration not given here. The settings on record: HepG2 mitochondrial potential, higher = more signal.
Experiment [17] in a line: JC-1 mitochondrial signal, unstimulated adipocytes – cell-based, JC-1 fluorescence, 3T3-L1 adipocytes, 24 h, 100 nL compound, profiling panel (AID 1168). Further: test concentration not given here. As to conditions: JC-1 mitochondrial fluorescence, higher = more signal, called active from +8 up or from −8 down.
Experiment [18] in a line: JC-1 mitochondrial signal, unstimulated myeloma cells – cell-based, JC-1 fluorescence, RPMI8226, 24 h, 100 nL compound, profiling panel (AID 1169). Further: test concentration not given here. The settings on record: JC-1 mitochondrial potential fluorescence, higher = more signal.
Experiment [19] in a line: JC-1 mitochondrial signal, unstimulated MM1S myeloma – cell-based, JC-1 fluorescence, 24 h, 100 nL compound, profiling panel (AID 1170). Further: test concentration not given here. The settings on record: MM1S mitochondrial potential, higher = more signal.
Experiment [20] is described as follows: resazurin metabolic signal in A549 cells – cell-based, resazurin fluorescence, 24 h, PK04 Diversity Set, profiling panel (AID 1171). Further: test concentration not given here. The settings on record: A549 viability, higher = more signal, called active from +8 up or from −8 down.

Activity calls are given as the source filed them.

Sequence of NADPH oxidase 4 (Homo sapiens) (Q9NPH5 whole entry, looked up): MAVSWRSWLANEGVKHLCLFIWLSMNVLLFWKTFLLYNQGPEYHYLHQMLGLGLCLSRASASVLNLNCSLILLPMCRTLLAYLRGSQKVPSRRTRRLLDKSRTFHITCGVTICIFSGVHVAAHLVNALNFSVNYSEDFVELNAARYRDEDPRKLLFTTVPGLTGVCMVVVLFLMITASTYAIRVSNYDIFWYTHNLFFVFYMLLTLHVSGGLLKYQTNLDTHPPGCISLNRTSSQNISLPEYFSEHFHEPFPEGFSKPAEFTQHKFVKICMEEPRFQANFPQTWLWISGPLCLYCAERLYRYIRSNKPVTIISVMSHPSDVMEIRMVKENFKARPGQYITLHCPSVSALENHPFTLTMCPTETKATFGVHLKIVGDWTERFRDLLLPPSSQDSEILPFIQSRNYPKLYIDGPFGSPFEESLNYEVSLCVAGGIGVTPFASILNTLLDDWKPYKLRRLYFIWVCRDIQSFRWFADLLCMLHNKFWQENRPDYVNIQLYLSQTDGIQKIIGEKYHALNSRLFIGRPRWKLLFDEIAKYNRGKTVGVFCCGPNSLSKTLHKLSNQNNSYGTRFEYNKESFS
Sequence of NADPH oxidase 2 (Homo sapiens) (P04839 whole entry, looked up): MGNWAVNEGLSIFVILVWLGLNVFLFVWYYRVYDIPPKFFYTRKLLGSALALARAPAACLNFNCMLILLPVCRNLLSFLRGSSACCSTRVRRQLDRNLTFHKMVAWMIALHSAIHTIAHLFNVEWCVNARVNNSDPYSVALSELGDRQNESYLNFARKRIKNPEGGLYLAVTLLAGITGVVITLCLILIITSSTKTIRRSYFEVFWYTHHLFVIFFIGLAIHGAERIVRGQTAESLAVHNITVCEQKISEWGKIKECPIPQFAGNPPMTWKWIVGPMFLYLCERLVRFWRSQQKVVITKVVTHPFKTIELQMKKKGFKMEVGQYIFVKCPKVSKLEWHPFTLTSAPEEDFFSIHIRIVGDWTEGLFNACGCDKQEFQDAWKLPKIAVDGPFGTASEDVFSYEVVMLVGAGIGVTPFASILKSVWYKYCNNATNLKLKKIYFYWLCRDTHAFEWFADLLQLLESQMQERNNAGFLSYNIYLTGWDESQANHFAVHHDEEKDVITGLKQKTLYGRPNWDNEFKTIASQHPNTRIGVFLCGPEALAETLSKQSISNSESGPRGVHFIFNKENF
Sequence of NADPH oxidase 5 (Homo sapiens) (Q96PH1 whole entry, looked up): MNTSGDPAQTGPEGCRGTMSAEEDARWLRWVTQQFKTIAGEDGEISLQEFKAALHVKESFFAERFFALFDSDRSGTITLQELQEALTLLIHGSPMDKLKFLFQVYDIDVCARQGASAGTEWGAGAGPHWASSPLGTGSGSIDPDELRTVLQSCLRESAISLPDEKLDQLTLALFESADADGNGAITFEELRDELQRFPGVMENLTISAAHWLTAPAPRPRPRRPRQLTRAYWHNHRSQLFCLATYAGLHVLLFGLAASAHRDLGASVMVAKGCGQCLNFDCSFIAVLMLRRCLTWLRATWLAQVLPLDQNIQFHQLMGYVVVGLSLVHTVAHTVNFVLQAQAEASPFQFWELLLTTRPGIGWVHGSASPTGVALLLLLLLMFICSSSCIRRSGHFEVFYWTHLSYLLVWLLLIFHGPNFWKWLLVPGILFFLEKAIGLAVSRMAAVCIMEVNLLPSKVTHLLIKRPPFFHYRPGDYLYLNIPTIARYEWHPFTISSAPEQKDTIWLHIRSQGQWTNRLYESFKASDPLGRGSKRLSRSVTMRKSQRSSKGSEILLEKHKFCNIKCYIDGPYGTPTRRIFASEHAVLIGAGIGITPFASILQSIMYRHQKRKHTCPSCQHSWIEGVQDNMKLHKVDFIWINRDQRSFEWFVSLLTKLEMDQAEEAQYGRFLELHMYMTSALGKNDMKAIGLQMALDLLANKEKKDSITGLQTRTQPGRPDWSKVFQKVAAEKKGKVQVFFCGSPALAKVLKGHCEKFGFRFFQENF

For `CC(C)=CCCC(C)=CCON=C1C[C@@H](O)[C@@H](O)[C@@H]2[C@@H]3C(=O)N(C4CCCCC4)C(=O)[C@@H]3CC[C@@H]12`, the z-score in [1] is -0.734 (inactive); in experiment [3], 2.18 (inactive); in experiment [4], 0.677 (inactive); in experiment [5] it was -0.25 (inactive); in experiment [6] it was 0.525 (inactive); in experiment [7], -0.367. The z-score in experiment [8] was 0.606 (inactive); in [9], 0.435 (inactive); in experiment [10], -0.18; in experiment [11], -0.972; in [12] it was -0.345; in experiment [13], -1.14. Moreover, the z-score in experiment [14] was -2.39; in experiment [15], -1.36; in experiment [16], -1.64; in [17] it was -1.22 (inactive); in experiment [18], -0.258; in experiment [19], -0.859. Moreover, the z-score in experiment [20] was 0.023 (inactive). In [2], this compound displayed a composite z-score of -0.147.

`CCOC(=O)[C@H](CC(C)C)NC(=O)CCC1CC(OC(=O)NCCc2ccc(F)cc2)CC2(CCCC(COC(=O)NCCc3ccccc3OC)O2)O1` (stereo not given in full): the z-score was -0.501 (inactive) in experiment [1]; -1.58 (inactive) in experiment [3]; -0.344 (inactive) in experiment [4]; -0.17 (inactive) in [5]; -0.142 (inactive) in experiment [6]; -0.0491 in experiment [7]. The z-score was 0.00967 (inactive) in [8]; 0.15 (inactive) in [9]; -0.0222 in experiment [10]; 0.239 in experiment [11]; -0.227 in [12]; -0.204 in experiment [13]. The z-score was -1.35 in [14]; -1.41 in experiment [15]; 0.481 in [16]; 0.293 (inactive) in experiment [17]; -0.106 in experiment [18]; -0.878 in [19]. Further, the z-score in experiment [20] was -0.311 (inactive). In [2], this compound displayed a composite z-score of -0.0603.

Take `CCOC(=O)[C@H](CC(C)C)NC(=O)CCC1CC(OC(=O)NCCc2ccc(F)cc2)CC2(CCCC(COC(=O)NCCc3ccc(Cl)cc3)O2)O1` (stereo not given in full): the z-score in experiment [1] was -1.29 (inactive); in [3] it was 2.96 (inactive); in experiment [4], -0.44 (inactive); in experiment [5], 0.235 (inactive); in [6], 0.0264 (inactive); in [7] it was -0.146. Further, the z-score is 0.333 (inactive) in experiment [8]; 1.32 (inactive) in [9]; 1.33 in [10]; -0.977 in experiment [11]; 0.248 in experiment [12]; -0.49 in experiment [13]. Besides, the z-score in experiment [14] is 0.73; in experiment [15], -1.23; in [16], -1.04; in [17] it was 0.133 (inactive); in [18], -0.0969; in experiment [19], -0.232. Besides, in experiment [20], the z-score is 0.608 (inactive). The same compound gave a composite z-score in experiment [2] of 0.18.

`CC(=O)OC[C@H]1O[C@H](CC=NO[C@H](C)c2cn([C@H](CO)Cc3ccccc3)nn2)C=C[C@@H]1OC(C)=O`: the z-score in experiment [1] was -0.176 (inactive); in experiment [3] it was 0.639 (inactive); in [4] it was 0.103 (inactive); in experiment [5] it was 0.238 (inactive); in [6], 0.391 (inactive); in [7] it was -0.871. Moreover, the z-score in [8] is -0.0815 (inactive); in experiment [9] it was 0.835 (inactive); in experiment [10], -1.3; in [11], -0.404; in experiment [12], -0.857; in experiment [13], -0.0224. Moreover, the z-score in experiment [14] was -0.955; in [15], -1.94; in [16] it was -0.485; in experiment [17], -0.963 (inactive); in experiment [18], 0.013; in experiment [19], 0.186. In experiment [20], the z-score is 0.322 (inactive). In experiment [2], this compound yielded a composite z-score of -0.007.

The values are drawn from PubChem BioAssay.
